The source of these data is PubChem BioAssay (Tox21).

Each structure is given as a SMILES string. Records with an inconclusive call do not appear. A number with no mark means an inactive call. Activity calls are given as the source filed them. Calls come from the whole dose curve; as a rule, active = well fitted cell-killing curve with a large enough effect in the repeat runs; inconclusive = weak or mixed curves, or effect the other way; inactive = flat fitted curve, though single readings scatter.

Test [1] can be described thus: cAMP Responsive Elements (CRE) small molecule antagonists, cell-based qHTS assay: qHTS cell viability counter screen (AID 2060913). Note: nearly all actives have a fitted effect of over 40% in size. The procedure, abridged:
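Viability of NKH477-stimulated (0.25 uM final) CRE-bla HEK293T cells is measured by CellTiter-Glo luminescence following 3 hrs compound exposure at 37 C.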

The nature of test [2]: cAMP Responsive Elements (CRE) small molecule agonists, cell-based qHTS assay: qHTS cell viability counter screen (AID 2060914).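 Note: viability read after 3 h of compound exposure; nearly all actives have a fitted effect of over 50% in size.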 Summed up:
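CRE-bla HEK 293T cells, plated 18 h at 37 °C, were exposed to compounds for 3 h at 37 °C/5% CO2. Viability was then measured in the same wells by CellTiter-Glo luminescence after 30 min at room temperature.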
(In general: qHTS replaces the single test concentration by a dilution series.)
% is set by controls: 0 for no effect and ±100 for the full control effect.

With `Nc1cc(S(=O)(=O)O)ccc1O`, the Potency entry in test [1] and in test [2] was “inactive” throughout.
In the case of `O=S(O)CO`, the Potency result in test [1] and in test [2] was “inactive” each time.
`CC(C)(C)NCC(O)c1cc(O)cc(O)c1` (stereo unspecified): the Potency result in test [1] and in test [2] was “inactive” in each case.
As for `COC(=O)c1cc(C(=O)OC)cc(S(=O)(=O)O)c1`, the Potency entry in test [1] and in test [2] was “inactive” each time.
In the case of `c1cnccn1`, the Potency result in test [1] and in test [2] was “inactive” each time.
As for `CC(=O)N[C@@H](CS)C(=O)O`, the Potency result in test [1] and in test [2] was “inactive” each time.
Take `O=[N+]([O-])c1cc(C(F)(F)F)ccc1Cl`: the Potency result in test [1] and in test [2] was “inactive” each time.
Regarding `NC[C@H]1O[C@H](O[C@H]2[C@H](O)[C@@H](O[C@H]3O[C@H](CO)[C@@H](O)[C@H](N)[C@H]3O)[C@H](N)C[C@@H]2N)[C@H](N)[C@@H](O)[C@@H]1O`, the viability change, negative = cytotoxic in test [1] was -2.98% [at 18.9 µM]. In test [2], the activity change, negative = cytotoxicity is -6.94% [at 18.9 µM].
